High-throughput results: PubChem BioAssay, National Center for Advancing Translational Sciences (NCATS)
Compounds with a hit are over-represented: about 18% of the library has one in this group of screens.
TDP1 cell noCPT = qHTS for Inhibitors of human tyrosyl-DNA phosphodiesterase 1 (TDP1): qHTS in cells in absence of CPT. DT40 Tdp1-/- hTDP1 cells, no CPT, ATP luminescence, 48 h. Potency, µM (series often up to 46.2 µM), most hits filed as inhibitors. hit rate 15% among 420,000; further: nearly all actives have a fitted effect of over 55% in size
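Growth kinetics read by CellTiter-Glo luminescence after ≥48 hr at 37 °C. Cells: DT40 Tdp1-/- stably carrying human TDP1, 400 per well, compound exposure in the absence of CPT (DMSO vehicle).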
IL1B secr inh = blocks inflammasome-driven IL-1 beta release; hit rate 4.7% among 360,000; activity change, % at 57.5 µM; THP-1 LPS/ATP IL-1B secretion, AlphaLISA, 16 h; active compounds read low; in the data active means activity change below about -50%; inconclusive means mostly about -30% to -49%
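THP-1 cells pretreated 1 hr with compounds (up to 57.5 uM final), then stimulated with LPS (250 ng/mL final) plus ATP (1.25 mM final); secreted IL-1B measured by AlphaLISA after 16 hr, decreased signal indicating inhibition.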
RORg inh = blocks mouse ROR gamma transcriptional activity; P51450; Drosophila S2 Gal4-RORgamma UAS-luciferase reporter, 20 h; Potency, µM (top dose mostly 53.6 µM), hits mostly inhibitors; hit rate 5.4% among 310,000; further: nearly all actives have a fitted effect of over 60% in size
Target sequence (P51450 whole entry, looked up, the tested form may be a part): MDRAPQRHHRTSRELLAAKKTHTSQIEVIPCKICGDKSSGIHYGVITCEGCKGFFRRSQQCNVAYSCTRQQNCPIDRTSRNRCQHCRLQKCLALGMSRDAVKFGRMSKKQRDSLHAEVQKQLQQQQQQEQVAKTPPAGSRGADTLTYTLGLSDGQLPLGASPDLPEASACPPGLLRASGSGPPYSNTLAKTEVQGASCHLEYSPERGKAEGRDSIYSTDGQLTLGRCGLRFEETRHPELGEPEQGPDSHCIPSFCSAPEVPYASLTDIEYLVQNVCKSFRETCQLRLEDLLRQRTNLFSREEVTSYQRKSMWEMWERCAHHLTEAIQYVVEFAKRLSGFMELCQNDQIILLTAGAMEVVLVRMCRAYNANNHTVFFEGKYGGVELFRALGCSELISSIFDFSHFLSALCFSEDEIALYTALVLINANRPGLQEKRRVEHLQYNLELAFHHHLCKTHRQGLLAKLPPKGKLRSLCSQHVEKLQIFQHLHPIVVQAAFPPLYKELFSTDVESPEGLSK
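Read-out: Photinus luciferase luminescence; inhibitors lower reporter signal. Insect Schneider cells with Gal4-ROR gamma fusion under metallothionein promoter, UAS reporter; 700 uM final copper sulfate induction, 20 hr, ambient temperature.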
LDHA inh = inhibitors of human lactate dehydrogenase A; P00338; purified LDHA, NADH/diaphorase-resazurin fluorescence; active compounds read low; activity change, % (values are at about 110 or 230 µM); hit rate 0.15% among 480,000; AID 1347041; in the data active means activity change below about -30%; inconclusive means mostly about -25% to -30%
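LDH5 2 nM; NADH 0.06 mM, pyruvate 0.2 mM; 200 mM Tris pH 7.4, EDTA, Tween-20; 5 min RT. Detection: diaphorase 0.133 mg/mL + resazurin 37 µM, fluorescence ex540/em590 at 0 and 20 min; normalized to enzyme-free and DMSO wells.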
Gal4-VP16 FLuc = counter-screen for ROR gamma inhibitors: Gal4-VP16 reporter | Potency, µM (highest dose often 53.6 µM), most hits filed as inhibitors | Drosophila S2 Gal4-VP16 UAS-luciferase, luminescence, 20 h | hit rate 3.5% among 310,000;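 further: Gal4-VP16 expression switched on by copper sulfate through the metallothionein promoter; nearly all actives have a fitted effect of over 50% in size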
DT40 TDP1 CPT = growth inhibition of DT40 Tdp1-/-;hTDP1 cells with camptothecin (screen for TDP1 inhibitors); hit rate 12% among 420,000; chicken DT40 Tdp1-/-;hTDP1 cells + 20 nM CPT, ATP luminescence, 48 h; Potency, µM (highest dose often 46.2 µM), actives largely listed as inhibitors; further: nearly all actives have a fitted effect of over 55% in size
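Chicken DT40 Tdp1-/- cells complemented with human TDP1, 400 cells/well, exposed to compounds plus 20 nM camptothecin for at least 48 h at 37 C; viability read as ATP content by CellTiter-Glo luminescence.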
Large screens that a line does not name were inactive. Unless noted, the call rests on the fitted dose curve; in most records, active means well fitted curve in the direction sought with a large enough effect; inconclusive means small, poorly fitted or top-dose-only effect, or another doubt; inactive means no such curve, though single readings can be large; an effect the other way counts as inactive or inconclusive.

CCCCNC(=O)C1(C)CCCCN1C(=O)c1cc(-c2ccccc2)cs1 (stereo unspecified)	TDP1 cell noCPT 8.2µM, DT40 TDP1 CPT 13µM (no result: RORg inh, Gal4-VP16 FLuc)
COc1cc(-c2nnc(SCCOc3ccc(C)c(Cl)c3)o2)cc(OC)c1OC	TDP1 cell noCPT inconclusive, DT40 TDP1 CPT inconclusive (no result: IL1B secr inh, RORg inh, Gal4-VP16 FLuc)
C#CCN(CC(=O)NC(=O)NCC=C)C1CCc2ccccc21 (stereo unspecified)	none (no result: TDP1 cell noCPT, IL1B secr inh, RORg inh, Gal4-VP16 FLuc, DT40 TDP1 CPT)
O=C1[C@@H](Oc2ccccc2)[C@@H](c2ccccc2)N1c1cccnc1	TDP1 cell noCPT 13µM, DT40 TDP1 CPT inconclusive (no result: RORg inh, Gal4-VP16 FLuc)
C[C@@H](NC(c1ccc(F)cc1)c1ccc2cccnc2c1O)c1ccccc1 (stereo partly specified)	none (no result: TDP1 cell noCPT, IL1B secr inh, RORg inh, Gal4-VP16 FLuc, DT40 TDP1 CPT)
COc1ccc(CN2C(=O)C(O)(CC(=O)c3ccc4c(c3)OCO4)c3ccccc32)cc1OC (stereo unspecified)	TDP1 cell noCPT 6.31µM, DT40 TDP1 CPT 6.31µM
CCN(CC)CCn1c(-c2ccccc2)csc1=Nc1ccccc1	TDP1 cell noCPT 16.4µM, DT40 TDP1 CPT inconclusive (no result: IL1B secr inh, RORg inh, Gal4-VP16 FLuc)
CSc1nc(C)cc(-c2ccccc2)n1	none (no result: TDP1 cell noCPT, IL1B secr inh, RORg inh, Gal4-VP16 FLuc, DT40 TDP1 CPT)
Cc1[nH]c(C)c(C=O)c1C=O	none (no result: TDP1 cell noCPT, IL1B secr inh, RORg inh, Gal4-VP16 FLuc, DT40 TDP1 CPT)
CCC(C(=O)N1CCN(c2cc(Cl)ccc2C)CC1)n1nc(C)n2c(cc3occc32)c1=O (stereo unspecified)	TDP1 cell noCPT 14.6µM, DT40 TDP1 CPT inconclusive (no result: IL1B secr inh, RORg inh, Gal4-VP16 FLuc)
CC1(C(=O)Nc2cccc(C(F)(F)F)c2)Cc2c(-c3cccc(C(N)=O)c3)ccnc2O1 (stereo unspecified)	TDP1 cell noCPT 6.5µM (no result: RORg inh, Gal4-VP16 FLuc)
CCn1c(CSc2n[nH]c(-c3ccccc3)n2)nc2cc(S(=O)(=O)N(C)C)ccc21	none (no result: TDP1 cell noCPT, IL1B secr inh, RORg inh, Gal4-VP16 FLuc, DT40 TDP1 CPT)
O=C(Cc1cccs1)Nc1cccc(-c2nc3cc(Cl)ccc3o2)c1	none (no result: TDP1 cell noCPT, IL1B secr inh, RORg inh, Gal4-VP16 FLuc, DT40 TDP1 CPT)
CC(C)OCCCNC(=O)CSc1c2c(nc3ccc(Cl)cc13)CCCC2	TDP1 cell noCPT 23.1µM, DT40 TDP1 CPT inconclusive (no result: IL1B secr inh, RORg inh, Gal4-VP16 FLuc)
O=C(Cc1ccc(F)cc1)N(Cc1cccc2[nH]ccc12)C1CC1	none (no result: TDP1 cell noCPT, IL1B secr inh, RORg inh, Gal4-VP16 FLuc, DT40 TDP1 CPT)
Cc1cc2oc(C(=O)Nc3ccc4c(c3)N(C)C(=O)CO4)c(C)c2cc1C	none (no result: TDP1 cell noCPT, IL1B secr inh, RORg inh, Gal4-VP16 FLuc, DT40 TDP1 CPT)
COc1ccc(C2C(Oc3ccccc3)C(=O)N2c2ccc(C)c(C)c2)cc1OC (stereo unspecified)	TDP1 cell noCPT inconclusive, DT40 TDP1 CPT inconclusive (no result: RORg inh, Gal4-VP16 FLuc)
CCc1ccc(C2c3c(-c4ccccc4O)n[nH]c3C(=O)N2Cc2cccnc2)cc1 (stereo unspecified)	TDP1 cell noCPT inconclusive, DT40 TDP1 CPT 16µM (no result: IL1B secr inh, RORg inh, Gal4-VP16 FLuc)
CC(C)Oc1ccc(C(CC(=O)O)NC(=O)c2ccc(Cl)cc2)cc1 (stereo unspecified)	none (no result: TDP1 cell noCPT, IL1B secr inh, RORg inh, Gal4-VP16 FLuc, DT40 TDP1 CPT)
Clc1nc(Nc2ccccc2)nc(Nc2ccccc2)n1	IL1B secr inh -100, Gal4-VP16 FLuc inconclusive
CC(C)CC(C)N(C)CC(=O)NC(C)(C#N)C1CC1 (stereo unspecified)	none (no result: TDP1 cell noCPT, IL1B secr inh, RORg inh, Gal4-VP16 FLuc, DT40 TDP1 CPT)
COC(=O)c1ccc(NC(=O)c2ccc3nc(-n4cccc4)sc3c2)cc1	none (no result: TDP1 cell noCPT, IL1B secr inh, RORg inh, Gal4-VP16 FLuc, DT40 TDP1 CPT)
S=c1[nH]nc(-c2cc(-c3ccsc3)n[nH]2)n1-c1cccc2ccccc12	TDP1 cell noCPT 29µM, RORg inh inconclusive, DT40 TDP1 CPT inconclusive
O=C(COCc1nc2ccccc2c(=O)[nH]1)Nc1nc(-c2ccc3c(c2)CCC3)cs1	LDHA inh -31 (no result: TDP1 cell noCPT, IL1B secr inh, RORg inh, Gal4-VP16 FLuc, DT40 TDP1 CPT)
O=C(/C=C/c1ccccc1)Nn1cnc2ccccc2c1=O	RORg inh inconclusive, DT40 TDP1 CPT 16.4µM
O=C(O)c1ccc2cccnc2c1O	RORg inh 14.1µM
COC(=O)C1=C(C)NC(=O)CC1c1c(F)cccc1Cl (stereo unspecified)	none (no result: TDP1 cell noCPT, IL1B secr inh, RORg inh, Gal4-VP16 FLuc, DT40 TDP1 CPT)
C/C=C/C=C/C(=O)NCc1ccc(CN2CCCC2)cc1	none (no result: TDP1 cell noCPT, IL1B secr inh, RORg inh, Gal4-VP16 FLuc, DT40 TDP1 CPT)
Cc1cccc(NC(=O)c2sc3nc(-c4ccccc4)cn3c2C)n1	TDP1 cell noCPT inconclusive, IL1B secr inh -58.6, DT40 TDP1 CPT inconclusive
Cc1cccc(NC(=O)C2CCCN(S(=O)(=O)c3c(C)noc3/C=C/N(C)C)C2)c1C (stereo unspecified)	TDP1 cell noCPT inconclusive, DT40 TDP1 CPT inconclusive (no result: IL1B secr inh, RORg inh, Gal4-VP16 FLuc)
COc1cccc(NC(=O)N2CCOc3ccc(Cl)cc32)c1	none (no result: TDP1 cell noCPT, IL1B secr inh, RORg inh, Gal4-VP16 FLuc, DT40 TDP1 CPT)
FC(F)(F)c1cc(-c2ccccc2)nc2cc(-c3ccccc3)nn12	none (no result: IL1B secr inh, RORg inh, Gal4-VP16 FLuc)
